Experimental data as given in ChEMBL document CHEMBL1961873, “Compounds: GSK PKIS; Assays: Nanosyn kinase panel” (2012).

Experiments:
[1] = target: Ribosomal protein S6 kinase alpha-6 (Homo sapiens) (UniProt Q9UK32); details: at 1 µM;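 also: each value is a mean inhibition of RSK4 from a GSK PKIS panel screen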
[2] = target: T1, Serine/threonine-protein kinase Sgk1 (Homo sapiens) (UniProt O00141); details: at 0.1 µM
T1 sequence (whole entry): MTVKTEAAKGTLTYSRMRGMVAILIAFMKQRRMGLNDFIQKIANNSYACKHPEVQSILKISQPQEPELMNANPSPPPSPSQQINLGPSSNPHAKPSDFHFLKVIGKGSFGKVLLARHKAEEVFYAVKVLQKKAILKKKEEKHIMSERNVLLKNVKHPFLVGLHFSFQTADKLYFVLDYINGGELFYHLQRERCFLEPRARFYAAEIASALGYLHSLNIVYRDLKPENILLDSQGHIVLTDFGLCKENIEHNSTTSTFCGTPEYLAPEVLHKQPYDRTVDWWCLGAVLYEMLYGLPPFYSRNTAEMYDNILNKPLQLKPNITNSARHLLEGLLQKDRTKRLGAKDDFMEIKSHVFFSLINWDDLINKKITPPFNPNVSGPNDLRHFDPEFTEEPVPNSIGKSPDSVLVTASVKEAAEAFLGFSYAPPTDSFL

[3] = target: T1, Serine/threonine-protein kinase Sgk1 (Homo sapiens); details: at 1 µM
[4] = target: T2, Serine/threonine-protein kinase Sgk2 (Homo sapiens) (UniProt Q9HBY8); details: at 0.1 µM
T2 sequence (whole entry): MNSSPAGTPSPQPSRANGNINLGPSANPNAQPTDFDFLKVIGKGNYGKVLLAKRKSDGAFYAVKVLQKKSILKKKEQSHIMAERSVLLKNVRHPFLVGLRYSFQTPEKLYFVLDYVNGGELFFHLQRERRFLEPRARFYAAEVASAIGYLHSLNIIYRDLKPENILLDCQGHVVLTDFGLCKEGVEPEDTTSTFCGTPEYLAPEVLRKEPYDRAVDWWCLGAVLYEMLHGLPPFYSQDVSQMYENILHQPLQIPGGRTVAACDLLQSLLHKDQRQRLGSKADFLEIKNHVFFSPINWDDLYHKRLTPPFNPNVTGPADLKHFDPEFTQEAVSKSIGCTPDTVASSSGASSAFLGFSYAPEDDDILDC

[5] = target: T2, Serine/threonine-protein kinase Sgk2 (Homo sapiens); details: at 1 µM
[6] = target: T3, Serine/threonine-protein kinase Sgk3 (Homo sapiens) (UniProt Q96BR1); details: at 0.1 µM
T3 sequence (whole entry): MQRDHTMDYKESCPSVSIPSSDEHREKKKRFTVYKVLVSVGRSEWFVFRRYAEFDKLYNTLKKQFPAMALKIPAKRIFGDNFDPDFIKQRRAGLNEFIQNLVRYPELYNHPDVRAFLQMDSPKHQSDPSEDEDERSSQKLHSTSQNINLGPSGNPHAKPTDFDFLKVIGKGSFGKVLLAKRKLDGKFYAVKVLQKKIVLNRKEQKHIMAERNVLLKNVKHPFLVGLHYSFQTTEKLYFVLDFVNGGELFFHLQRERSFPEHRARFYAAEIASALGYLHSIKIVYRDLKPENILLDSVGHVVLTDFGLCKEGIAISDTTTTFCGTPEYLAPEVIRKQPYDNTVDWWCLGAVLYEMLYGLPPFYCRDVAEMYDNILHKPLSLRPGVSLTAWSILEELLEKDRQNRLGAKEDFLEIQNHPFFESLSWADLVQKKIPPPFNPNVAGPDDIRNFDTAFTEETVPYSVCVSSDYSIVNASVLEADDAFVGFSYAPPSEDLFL

[7] = target: T3, Serine/threonine-protein kinase Sgk3 (Homo sapiens); details: at 1 µM
[8] = target: 5'-AMP-activated protein kinase catalytic subunit alpha-1 (Homo sapiens) (UniProt Q13131); details: at 0.1 µM
5'-AMP-activated protein kinase catalytic subunit alpha-1 (Homo sapiens), sequence (Q13131 whole entry, looked up): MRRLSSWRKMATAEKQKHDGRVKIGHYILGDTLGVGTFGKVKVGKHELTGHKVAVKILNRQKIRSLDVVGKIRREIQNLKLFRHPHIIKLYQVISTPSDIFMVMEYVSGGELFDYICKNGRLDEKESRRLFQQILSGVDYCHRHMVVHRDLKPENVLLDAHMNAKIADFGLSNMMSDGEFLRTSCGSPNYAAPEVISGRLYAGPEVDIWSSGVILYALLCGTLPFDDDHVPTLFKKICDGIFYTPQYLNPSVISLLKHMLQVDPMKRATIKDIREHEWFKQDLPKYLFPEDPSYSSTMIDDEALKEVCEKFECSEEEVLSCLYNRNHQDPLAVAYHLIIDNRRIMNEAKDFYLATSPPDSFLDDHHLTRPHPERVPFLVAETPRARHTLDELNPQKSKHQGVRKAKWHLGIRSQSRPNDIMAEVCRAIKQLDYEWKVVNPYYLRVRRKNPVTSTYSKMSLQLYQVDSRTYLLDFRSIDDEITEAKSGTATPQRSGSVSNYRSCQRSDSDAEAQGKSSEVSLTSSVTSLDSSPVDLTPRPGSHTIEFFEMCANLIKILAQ

[9] = target: 5'-AMP-activated protein kinase catalytic subunit alpha-1 (Homo sapiens) (UniProt Q13131); details: at 1 µM
[10] = target: 5'-AMP-activated protein kinase catalytic subunit alpha-2 (Homo sapiens) (UniProt P54646); details: at 0.1 µM
5'-AMP-activated protein kinase catalytic subunit alpha-2 (Homo sapiens), sequence (P54646 whole entry, looked up): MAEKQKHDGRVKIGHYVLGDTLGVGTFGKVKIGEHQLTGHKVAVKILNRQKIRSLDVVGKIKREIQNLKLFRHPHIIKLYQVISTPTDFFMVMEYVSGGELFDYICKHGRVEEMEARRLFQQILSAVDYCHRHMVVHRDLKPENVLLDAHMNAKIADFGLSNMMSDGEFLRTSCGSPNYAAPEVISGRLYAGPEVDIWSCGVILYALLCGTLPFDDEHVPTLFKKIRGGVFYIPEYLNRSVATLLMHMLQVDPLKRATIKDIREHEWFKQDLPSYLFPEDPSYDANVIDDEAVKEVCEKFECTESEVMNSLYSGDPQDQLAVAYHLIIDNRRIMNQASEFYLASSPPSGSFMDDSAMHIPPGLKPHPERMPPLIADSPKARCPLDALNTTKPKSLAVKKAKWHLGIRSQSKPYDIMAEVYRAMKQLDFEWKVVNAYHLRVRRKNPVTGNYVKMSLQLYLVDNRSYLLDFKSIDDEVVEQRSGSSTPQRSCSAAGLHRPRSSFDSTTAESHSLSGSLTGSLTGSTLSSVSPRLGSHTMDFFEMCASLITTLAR

[11] = target: 5'-AMP-activated protein kinase catalytic subunit alpha-2 (Homo sapiens) (UniProt P54646); details: at 1 µM
[12] = target: T4, NUAK family SNF1-like kinase 1 (Homo sapiens) (UniProt O60285); details: at 0.1 µM
T4 sequence (whole entry): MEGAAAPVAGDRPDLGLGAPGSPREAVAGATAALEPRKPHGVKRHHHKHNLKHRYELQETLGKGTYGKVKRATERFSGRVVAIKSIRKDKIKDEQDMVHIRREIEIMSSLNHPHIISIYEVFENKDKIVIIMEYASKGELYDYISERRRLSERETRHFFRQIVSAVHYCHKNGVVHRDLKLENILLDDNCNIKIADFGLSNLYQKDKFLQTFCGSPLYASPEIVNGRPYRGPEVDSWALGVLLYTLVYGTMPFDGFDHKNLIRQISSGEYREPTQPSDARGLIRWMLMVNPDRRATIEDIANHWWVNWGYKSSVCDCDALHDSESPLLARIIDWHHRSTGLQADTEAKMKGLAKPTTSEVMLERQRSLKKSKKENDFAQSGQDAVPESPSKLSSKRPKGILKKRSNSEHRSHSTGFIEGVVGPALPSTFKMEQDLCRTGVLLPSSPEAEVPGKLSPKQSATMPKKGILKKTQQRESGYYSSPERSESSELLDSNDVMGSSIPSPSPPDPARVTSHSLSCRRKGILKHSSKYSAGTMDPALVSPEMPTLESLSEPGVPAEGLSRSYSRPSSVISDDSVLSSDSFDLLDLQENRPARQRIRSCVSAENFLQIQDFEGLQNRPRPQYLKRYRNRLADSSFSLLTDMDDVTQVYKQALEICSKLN

[13] = target: T4, NUAK family SNF1-like kinase 1 (Homo sapiens); details: at 1 µM
[14] = target: T5, Serine/threonine-protein kinase BRSK1 (Homo sapiens) (UniProt Q8TDC3); details: at 0.1 µM
T5 sequence (whole entry): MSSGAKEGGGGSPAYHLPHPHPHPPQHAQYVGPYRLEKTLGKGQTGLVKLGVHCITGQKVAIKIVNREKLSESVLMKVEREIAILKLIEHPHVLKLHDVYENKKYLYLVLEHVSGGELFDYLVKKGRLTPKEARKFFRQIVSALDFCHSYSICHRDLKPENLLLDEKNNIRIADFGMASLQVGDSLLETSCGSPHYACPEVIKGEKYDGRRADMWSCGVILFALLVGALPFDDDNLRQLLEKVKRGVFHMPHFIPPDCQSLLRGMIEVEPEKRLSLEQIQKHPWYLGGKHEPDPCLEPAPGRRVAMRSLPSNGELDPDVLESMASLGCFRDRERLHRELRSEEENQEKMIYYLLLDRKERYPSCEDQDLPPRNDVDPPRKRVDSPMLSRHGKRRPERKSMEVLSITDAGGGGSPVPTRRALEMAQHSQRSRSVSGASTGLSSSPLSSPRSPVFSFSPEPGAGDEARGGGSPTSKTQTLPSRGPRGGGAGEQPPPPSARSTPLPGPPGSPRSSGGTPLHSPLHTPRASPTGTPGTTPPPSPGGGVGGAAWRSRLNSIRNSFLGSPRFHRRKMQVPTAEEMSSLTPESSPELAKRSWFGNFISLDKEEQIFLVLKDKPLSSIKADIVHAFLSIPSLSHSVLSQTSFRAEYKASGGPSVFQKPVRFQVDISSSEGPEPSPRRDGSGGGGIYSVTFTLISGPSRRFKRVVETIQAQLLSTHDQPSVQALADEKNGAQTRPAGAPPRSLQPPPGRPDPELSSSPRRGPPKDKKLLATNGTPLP

[15] = target: T5, Serine/threonine-protein kinase BRSK1 (Homo sapiens); details: at 1 µM
[16] = target: T6, Serine/threonine-protein kinase BRSK2 (Homo sapiens) (UniProt Q8IWQ3); details: at 0.1 µM
T6 sequence (whole entry): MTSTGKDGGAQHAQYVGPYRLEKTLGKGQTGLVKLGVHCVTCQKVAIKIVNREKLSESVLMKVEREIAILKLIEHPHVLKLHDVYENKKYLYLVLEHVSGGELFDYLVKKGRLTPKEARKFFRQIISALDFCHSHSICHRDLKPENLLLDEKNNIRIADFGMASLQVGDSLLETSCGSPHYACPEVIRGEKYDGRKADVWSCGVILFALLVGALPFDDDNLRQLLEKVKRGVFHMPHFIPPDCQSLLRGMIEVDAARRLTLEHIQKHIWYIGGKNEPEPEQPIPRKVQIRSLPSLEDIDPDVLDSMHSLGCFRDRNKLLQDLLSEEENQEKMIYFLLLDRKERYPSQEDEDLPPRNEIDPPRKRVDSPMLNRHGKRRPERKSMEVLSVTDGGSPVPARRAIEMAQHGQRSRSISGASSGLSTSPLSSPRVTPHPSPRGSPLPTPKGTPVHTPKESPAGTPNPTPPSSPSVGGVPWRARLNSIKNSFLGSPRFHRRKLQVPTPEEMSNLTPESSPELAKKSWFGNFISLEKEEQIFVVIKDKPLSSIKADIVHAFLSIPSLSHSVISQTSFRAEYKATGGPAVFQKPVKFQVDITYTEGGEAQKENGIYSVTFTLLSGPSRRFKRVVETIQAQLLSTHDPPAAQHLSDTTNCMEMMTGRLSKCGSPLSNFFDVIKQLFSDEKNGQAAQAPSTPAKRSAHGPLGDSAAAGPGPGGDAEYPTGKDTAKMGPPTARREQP

[17] = target: T6, Serine/threonine-protein kinase BRSK2 (Homo sapiens); details: at 1 µM
[18] = target: Calcium/calmodulin-dependent protein kinase type 1D (Homo sapiens) (UniProt Q8IU85); details: at 0.1 µM
Calcium/calmodulin-dependent protein kinase type 1D (Homo sapiens), sequence (Q8IU85 whole entry, looked up): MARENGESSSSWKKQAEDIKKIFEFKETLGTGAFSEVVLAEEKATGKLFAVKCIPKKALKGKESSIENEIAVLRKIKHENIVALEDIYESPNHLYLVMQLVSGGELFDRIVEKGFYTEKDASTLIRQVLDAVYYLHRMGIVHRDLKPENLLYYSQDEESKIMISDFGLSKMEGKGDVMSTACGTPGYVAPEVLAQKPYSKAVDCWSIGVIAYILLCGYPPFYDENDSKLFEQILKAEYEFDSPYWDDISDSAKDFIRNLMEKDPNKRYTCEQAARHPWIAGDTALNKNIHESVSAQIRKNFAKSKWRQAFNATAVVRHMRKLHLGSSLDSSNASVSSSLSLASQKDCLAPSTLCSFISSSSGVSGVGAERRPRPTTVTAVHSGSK

[19] = target: Calcium/calmodulin-dependent protein kinase type 1D (Homo sapiens) (UniProt Q8IU85); details: at 1 µM
[20] = target: Calcium/calmodulin-dependent protein kinase type II subunit alpha (Homo sapiens) (UniProt Q9UQM7); details: at 0.1 µM;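 also: reported values are averages (mean inhibition of CAMK2A)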
Calcium/calmodulin-dependent protein kinase type II subunit alpha (Homo sapiens), sequence (Q9UQM7 whole entry): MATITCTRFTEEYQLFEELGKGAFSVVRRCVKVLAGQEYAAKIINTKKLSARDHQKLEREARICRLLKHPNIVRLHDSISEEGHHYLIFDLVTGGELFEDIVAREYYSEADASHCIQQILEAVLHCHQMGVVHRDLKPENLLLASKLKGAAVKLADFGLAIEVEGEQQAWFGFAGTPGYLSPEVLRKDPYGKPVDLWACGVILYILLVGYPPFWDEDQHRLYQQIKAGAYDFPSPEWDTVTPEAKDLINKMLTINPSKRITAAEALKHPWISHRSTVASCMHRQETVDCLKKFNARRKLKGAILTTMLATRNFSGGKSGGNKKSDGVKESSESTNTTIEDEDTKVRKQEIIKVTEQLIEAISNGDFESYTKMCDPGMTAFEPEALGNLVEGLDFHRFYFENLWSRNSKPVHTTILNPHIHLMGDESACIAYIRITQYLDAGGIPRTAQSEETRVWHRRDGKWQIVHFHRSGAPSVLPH

Ribosomal protein S6 kinase alpha-6 (Homo sapiens), sequence (Q9UK32 whole entry): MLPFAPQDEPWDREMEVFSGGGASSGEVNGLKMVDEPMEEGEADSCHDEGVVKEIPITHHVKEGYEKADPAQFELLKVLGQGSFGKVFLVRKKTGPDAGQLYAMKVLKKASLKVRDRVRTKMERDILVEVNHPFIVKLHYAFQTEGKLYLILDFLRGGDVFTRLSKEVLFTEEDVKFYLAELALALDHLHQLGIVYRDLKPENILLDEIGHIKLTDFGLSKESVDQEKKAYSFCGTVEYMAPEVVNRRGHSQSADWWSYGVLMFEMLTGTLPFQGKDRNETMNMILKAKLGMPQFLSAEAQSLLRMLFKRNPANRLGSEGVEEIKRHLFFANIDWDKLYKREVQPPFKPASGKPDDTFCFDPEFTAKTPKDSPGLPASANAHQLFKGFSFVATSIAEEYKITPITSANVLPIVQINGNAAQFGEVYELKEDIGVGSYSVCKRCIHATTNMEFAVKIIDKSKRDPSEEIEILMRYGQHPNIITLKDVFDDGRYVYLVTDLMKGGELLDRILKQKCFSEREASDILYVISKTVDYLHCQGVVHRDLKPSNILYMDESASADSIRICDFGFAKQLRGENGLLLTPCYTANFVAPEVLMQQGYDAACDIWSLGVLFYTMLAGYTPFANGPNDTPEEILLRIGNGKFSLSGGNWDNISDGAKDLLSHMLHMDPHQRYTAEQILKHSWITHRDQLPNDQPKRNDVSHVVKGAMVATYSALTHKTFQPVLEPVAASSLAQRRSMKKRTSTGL

Question: How did the inhibition [1] turn out when `COc1cc(Nc2ncc(-c3ccccc3)o2)cc(OC)c1` was run?
Answer: The inhibition was 2.83%.

Question: And the inhibition [2]?
Answer: The inhibition was 3.1%.

Question: And the inhibition [3]?
Answer: Its inhibition is 4.7%.

Question: And the inhibition [4]?
Answer: Its inhibition is 3.93%.

Question: What about the inhibition [5] of the same compound?
Answer: Its inhibition is 4.37%.

Question: And the inhibition [6]?
Answer: Its inhibition is 3.26%.

Question: What about the inhibition [7] of the same compound?
Answer: Its inhibition is 3%.

Question: What about the inhibition [8] of the same compound?
Answer: Its inhibition is 2.43%.

Question: What about the inhibition [9] of the same compound?
Answer: Its inhibition is 5.67%.

Question: What about the inhibition [10] of the same compound?
Answer: The inhibition was 2.86%.

Question: What about the inhibition [11] of the same compound?
Answer: Its inhibition is 8.23%.

Question: And the inhibition [12]?
Answer: Its inhibition is 5.89%.

Question: What about the inhibition [13] of the same compound?
Answer: The inhibition was 32.7%.

Question: And the inhibition [14]?
Answer: Its inhibition is -1.27%.

Question: And the inhibition [15]?
Answer: The inhibition was 8.79%.

Question: And the inhibition [16]?
Answer: The inhibition was 2.68%.

Question: And the inhibition [17]?
Answer: Its inhibition is 7.23%.

Question: What about the inhibition [18] of the same compound?
Answer: Its inhibition is -0.33%.

Question: And the inhibition [19]?
Answer: The inhibition was -0.66%.

Question: And the inhibition [20]?
Answer: Its inhibition is 2.98%.

Question: Which inhibition [1] does the source give for `CCS(=O)(=O)c1ccc(OC)c(Nc2ncc(-c3cccc(C(C)=O)c3)o2)c1` here?
Answer: Its inhibition is 2.13%.

Question: And the inhibition [2]?
Answer: The inhibition was 0.32%.

Question: What about the inhibition [3] of the same compound?
Answer: The inhibition was 5.11%.

Question: And the inhibition [4]?
Answer: The inhibition was 2.27%.

Question: And the inhibition [5]?
Answer: Its inhibition is 3.41%.

Question: What about the inhibition [6] of the same compound?
Answer: Its inhibition is 1.59%.

Question: What about the inhibition [7] of the same compound?
Answer: The inhibition was 2.93%.

Question: What about the inhibition [8] of the same compound?
Answer: The inhibition was 2.21%.

Question: And the inhibition [9]?
Answer: Its inhibition is 4.72%.

Question: What about the inhibition [10] of the same compound?
Answer: Its inhibition is -0.37%.

Question: And the inhibition [11]?
Answer: Its inhibition is 3.65%.

Question: What about the inhibition [12] of the same compound?
Answer: The inhibition was 2.25%.

Question: And the inhibition [13]?
Answer: The inhibition was 4.46%.

Question: And the inhibition [14]?
Answer: Its inhibition is -0.38%.

Question: What about the inhibition [15] of the same compound?
Answer: The inhibition was 3.68%.

Question: And the inhibition [16]?
Answer: Its inhibition is 1.58%.

Question: What about the inhibition [17] of the same compound?
Answer: The inhibition was 4.09%.

Question: And the inhibition [18]?
Answer: Its inhibition is 0.3%.

Question: What about the inhibition [19] of the same compound?
Answer: Its inhibition is -0.69%.

Question: What about the inhibition [20] of the same compound?
Answer: Its inhibition is 2.75%.

Question: How did the inhibition [1] turn out when `OCCCNc1nccc(-c2c(-c3ccc(F)cc3)nn3cc(C(F)(F)F)ccc23)n1` was run?
Answer: Its inhibition is 2.38%.

Question: What about the inhibition [2] of the same compound?
Answer: Its inhibition is 2.5%.

Question: What about the inhibition [3] of the same compound?
Answer: The inhibition was 1.43%.

Question: And the inhibition [4]?
Answer: Its inhibition is 1.44%.

Question: What about the inhibition [5] of the same compound?
Answer: The inhibition was 5.76%.

Question: What about the inhibition [6] of the same compound?
Answer: Its inhibition is 1.97%.

Question: What about the inhibition [7] of the same compound?
Answer: Its inhibition is 2.06%.

Question: What about the inhibition [8] of the same compound?
Answer: The inhibition was 2.58%.

Question: What about the inhibition [9] of the same compound?
Answer: Its inhibition is 1.3%.

Question: And the inhibition [10]?
Answer: Its inhibition is -0.71%.

Question: And the inhibition [11]?
Answer: The inhibition was 3.17%.

Question: And the inhibition [12]?
Answer: Its inhibition is 0.07%.

Question: What about the inhibition [13] of the same compound?
Answer: The inhibition was 3.25%.

Question: What about the inhibition [14] of the same compound?
Answer: Its inhibition is 1.56%.

Question: And the inhibition [15]?
Answer: Its inhibition is 3.4%.

Question: What about the inhibition [16] of the same compound?
Answer: Its inhibition is 1.44%.

Question: What about the inhibition [17] of the same compound?
Answer: Its inhibition is 3.37%.

Question: What about the inhibition [18] of the same compound?
Answer: Its inhibition is -0.48%.

Question: And the inhibition [19]?
Answer: Its inhibition is 3.05%.

Question: What about the inhibition [20] of the same compound?
Answer: The inhibition was 2.38%.
